Compound activity (PubChem)
GLD-1 RNA inh = GLD-1-TGE RNA interaction inhibition (C. elegans); inhibition, % at 5.96 µM; Q17339; AID 2280; hit rate 0.44% among 320,000; purified GLD-1 + fluorescein TGE RNA, fluorescence polarization;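 active = percent inhibition above a per-plate cutoff, the plate mean of test compounds plus 3 SD, cut at about 30% in these data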;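 note: 0% = DMSO wells with GLD-1 and probe and 100% = wells lacking GLD-1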
MCL1-BIM inh = MCL1-BIM-BH3 interaction inhibition (human) | GST-MCL1 / FITC-Bim-BH3 fluorescence polarization | inhibition, % at 10.9 µM | hit rate 0.68% among 320,000;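 active = inhibition above the mean inhibition of all tested compounds plus 3 SD, set per campaign, cut at about 40% in these data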;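 note: 0% = DMSO wells and 100% = unlabeled Bim-BH3 peptide control; higher means more loss of mP so more displacement of Bim peptide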
Target sequence (Q07820 whole entry, looked up): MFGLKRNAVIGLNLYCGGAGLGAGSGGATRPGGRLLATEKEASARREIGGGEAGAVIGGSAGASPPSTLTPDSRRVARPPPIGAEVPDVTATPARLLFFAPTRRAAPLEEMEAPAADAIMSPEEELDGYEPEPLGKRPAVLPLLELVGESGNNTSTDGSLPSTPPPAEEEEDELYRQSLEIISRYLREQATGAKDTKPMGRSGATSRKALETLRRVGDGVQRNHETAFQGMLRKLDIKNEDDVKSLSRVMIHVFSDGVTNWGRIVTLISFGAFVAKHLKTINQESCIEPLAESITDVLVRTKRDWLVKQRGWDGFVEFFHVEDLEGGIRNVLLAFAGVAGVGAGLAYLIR
Mcl1-Noxa inh = Mcl-1/Noxa interaction inhibition | TR-FRET Mcl-1/Noxa peptide binding, 2 h | inhibition, % at 21.7 µM | hit rate 1.5% among 220,000 | AID 1022 | Q07820;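 active = compounds that cut the protein-peptide binding signal by more than 50% relative to plate controls in a single-dose test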;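 note: His-tagged Mcl-1 with rhodamine Noxa BH3 peptide and terbium anti-His antibody; 0% = Mcl-1 plus Noxa peptide wells and 100% = peptide-only wells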
Mcl1 Bid PPI = Mcl-1/Bid interaction inhibition; inhibition, % at 21.7 µM; Q07820; hit rate 0.97% among 220,000; TR-FRET Mcl-1/Bid-Dy647 peptide binding, 1536-well; AID 1021;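 active = compounds that cut the binding signal by more than half at the single screening dose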;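 note: His-tagged Mcl-1 with europium anti-His antibody binding Bid BH3 peptide; 0% = Mcl-1 plus peptide wells and 100% = peptide-only wells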
BCLXL inh = blocks human Bcl-xL binding to Bim BH3 peptide; Q07817; inhibition, % at 10.9 µM; GST-Bcl-xL / FITC-Bim BH3 peptide fluorescence polarization; hit rate 0.7% among 320,000;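 active = inhibition above the mean of all tested compounds plus 3 SD, cutoff set per campaign, cut at about 30% in these data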;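 note: 0% = DMSO wells and 100% = unlabeled Bim-BH3 peptide competitor; inhibitors lower millipolarization by displacing the labeled peptide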
Target sequence (Q07817 whole entry, looked up): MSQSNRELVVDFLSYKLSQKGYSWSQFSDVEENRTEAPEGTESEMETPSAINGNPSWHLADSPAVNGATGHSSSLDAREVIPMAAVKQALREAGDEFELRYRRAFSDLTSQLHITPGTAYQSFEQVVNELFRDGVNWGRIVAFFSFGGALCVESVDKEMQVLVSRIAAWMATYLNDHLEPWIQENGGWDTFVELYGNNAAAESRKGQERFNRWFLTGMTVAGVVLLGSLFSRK
Mcl-1 Bim block = disrupts Bim peptide binding to human Mcl-1 | Q07820 | Bead-based flow cytometry, Bim peptide-Mcl-1 binding | inhibition, % at 10 µM | hit rate 0.1% among 190,000 | AID 1009; in the data active = inhibition above about 40%;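 note: 0% = no compound tracer wells and 100% = peptide blocker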
Starred values were filed as active, the others as inactive; nt = no result given. The list is not random: actives were taken first. Their share in the collection is about 2.3%.

SMILES	GLD-1 RNA inh	MCL1-BIM inh	Mcl1-Noxa inh	Mcl1 Bid PPI	BCLXL inh	Mcl-1 Bim block
N#Cc1cc(-c2ccccc2)nc(N2CCNCC2)n1	2.9	-5.8	-3.1	-46.8	-7.2	nt
CC1N(C)c2cccc3cccc(c23)N1C	-65.8	7.3	62.7*	-11.3	10.2	11.0
Cc1cccc(NC(=O)c2nc[nH]c2C(=O)N2CCN(c3ccccc3)CC2)c1	6.1	nt	nt	nt	nt	nt
COc1ccc(-c2nc3ccccc3nc2-c2ccccc2)cc1	-10.2	7.1	-0.5	5.9	2.1	-1.0
Cn1c(SCc2ccc([N+](=O)[O-])cc2)nnc1-c1ccncc1	-3.2	6.2	nt	nt	-2.2	nt
COCc1cc(=O)n2[nH]c(SCc3ccccc3)nc2n1	-1.6	7.4	19.9	11.6	31.1*	0.0
CCn1c(SCC(=O)c2ccc(O)c(O)c2)nnc1-c1ccccc1	8.6	13.4	13.3	5.5	1.4	-4.0
Cn1c(=O)c2ncn(CC(=O)N=Nc3c(O)[nH]c4ccccc34)c2n(C)c1=O	-0.2	11.7	1.2	-17.9	1.3	4.0
COc1cc(NS(=O)(=O)c2ccc(NC(=S)NC(=O)c3sc4ccccc4c3Cl)cc2)nc(OC)n1	1.8	7.8	68.9*	66.1*	15.3	-4.0
O=C1/C(=C/c2ccco2)SC(=S)N1c1cccnc1	nt	nt	94.1*	24.1	nt	nt
Cc1c2c(=O)n(-c3nc4ccccc4s3)nc-2cc(O)n1Cc1ccccc1	nt	nt	73.4*	-98.7	nt	nt
CC(CC(=O)N(C)c1c(N)n(Cc2ccccc2)c(=O)[nH]c1=O)c1ccccc1 (stereo not given)	0.0	-2.2	nt	nt	0.2	nt
O=c1[nH][nH]c(=O)n1-c1ccccc1	3.7	8.0	12.0	-71.5	3.5	-1.0
C=CCn1c(SCC(=O)c2ccc(O)c(O)c2)nnc1-c1cccc(Cl)c1	-6.8	18.4	nt	nt	4.3	nt
CCC1c2ccc(C)n2CCN1C(=O)Nc1cc(Cl)ccc1OC (stereo not given)	38.2*	53.4*	-3.7	-33.8	56.3*	-8.0
COc1cc(NS(=O)(=O)c2ccc(NC(=S)NC(=O)c3sc4cc(F)ccc4c3Cl)cc2)nc(OC)n1	-2.5	8.0	87.8*	32.6	11.0	-16.0
O=C(O)c1cccc(N/N=C/c2ccc(OC(F)(F)F)cc2)c1	-5.2	-16.0	nt	nt	4.6	nt
COc1ccc(-c2csc(NC(=S)NC(=O)c3cccs3)n2)cc1OC	nt	nt	82.0*	-87.2	nt	0.0
CCOC(=O)c1c(C)oc2c1c(CN1CCN(CCO)CC1)c(O)c1ccccc12	nt	nt	95.0*	56.1*	nt	0.0
Cc1ccc(C(=O)OCC(=O)Nc2ccc3c(c2)OCO3)cc1S(=O)(=O)N1CCOCC1	2.6	-4.8	10.6	-44.0	2.1	-3.0
CS(=O)(=O)CCC(C(=O)Nc1ccc2c(c1)OCO2)N1Cc2ccccc2C1=O (stereo not given)	-2.1	7.1	nt	nt	0.5	nt
CCN1C(=O)C(C)S/C1=N\S(=O)(=O)c1ccc(F)cc1 (stereo not given)	3.9	8.4	75.0*	0.8	2.7	-1.0
COc1cc(/C=N/NC(=O)c2cccc(S(=O)(=O)N3CCCCC3)c2)cc(Br)c1O	2.5	4.7	71.9*	-43.0	2.9	0.0
O=C(COc1ccc(Cl)cc1)NCc1n[nH]c(=O)c2ccccc12	0.1	-0.3	nt	nt	2.6	nt
Cn1cc(C(=O)N/N=C/c2c(O)ccc3ccccc23)ccc1=O	-75.2	-2.3	57.8*	-86.1	4.2	-2.0
SMILES	GLD-1 RNA inh	MCL1-BIM inh	Mcl1-Noxa inh	Mcl1 Bid PPI	BCLXL inh	Mcl-1 Bim block
COc1ccc(/C=C2\SC(=O)N(CC(=O)NCCCn3ccnc3)C2=O)cc1	4.7	7.5	nt	nt	5.0	nt
COc1ccc(NC(=O)/C(C#N)=C\c2ccc(N3CCOCC3)o2)cc1	-266.1	-269.8	-1.1	-43.6	-176.4	-9.0
COc1ccc2nc(S(=O)Cc3ncc(C)c(OC)c3C)[nH]c2c1 (stereo not given)	2.9	19.8	84.4*	11.3	9.9	-1.0
CCOC(=O)/C=C1/N(C)c2ccccc2C1(C)C	-3.0	-2.1	1.4	-70.6	-1.3	nt
C=CCn1c(SCC(=O)NCc2ccco2)nc2sc3c(c2c1=O)CCCC3	6.5	1.0	5.3	-3.8	-0.2	2.0
CN1CCc2nc3sc(C(=O)C45CC6CC(CC(C6)C4)C5)c(N)c3cc2C1	7.1	28.0	57.8*	85.3*	24.5	0.0
Cc1ccc(-n2nc(C)c3c(C)c(CCC(=O)O)c(C)nc32)cc1C	-1.5	1.5	nt	nt	1.4	nt
COc1cc(OC)nc(Oc2ccccc2C(=O)Oc2cccc(C)c2)n1	6.2	-3.5	-7.4	53.2*	-0.5	-7.0
Cn1c2ccccc2c2cc(C(=O)NNC(=O)CCl)sc21	4.0	0.6	59.7*	-38.1	3.8	0.0
COc1cccc(CN2CCN(c3nc4nonc4nc3NC3CC3)CC2)c1	21.0	13.7	8.4	-39.9	26.6	-2.0
Cc1ccc(SCCNC(=O)/C=C/c2ccc([N+](=O)[O-])cc2)cc1	3.4	1.4	-0.4	-10.9	7.1	1.0
CC(COc1ccccc1)N(CCCl)Cc1ccccc1 (stereo not given)	1.8	2.0	34.2	54.8*	-3.7	-1.0
O=C(CSc1nc2ccccc2c(=O)n1-c1ccccc1)N/N=C/C=C/c1ccccc1[N+](=O)[O-]	3.1	-0.3	1.9	14.9	2.9	-1.0
COc1cccc(NC(=O)CCCCCN2C(=O)[C@@H]3Cc4ccccc4CN3C2=O)c1	-5.5	3.4	nt	nt	3.0	nt
Cc1csc(NC(=O)c2ccncc2)n1	-2.7	12.7	64.1*	7.5	3.1	nt
COc1ccc2c3c([nH]c2c1)C1CC2C(CC(O)C(OC)C2C(=O)O)CN1CC3 (stereo not given)	-2.6	40.6*	10.0	-124.3	40.0*	nt
CC1(C)C(=O)Nc2ccccc2N1C(=O)COc1ccc(S(=O)(=O)N2CCOCC2)cc1Cl	-2.9	9.2	55.8*	-19.2	7.5	-5.0
O=C(Nc1c2c(nn1-c1ccccc1)CS(=O)C2)c1ccco1 (stereo not given)	4.3	0.2	nt	nt	-1.3	nt
O=C1c2ccccc2-c2onc3ccc(N4CCCC4)c1c23	nt	nt	-6.7	-30.0	nt	33.0
COc1ccc(-c2noc3c2-c2nc(-c4ccccc4F)sc2CC3)cc1	-8.1	12.7	nt	nt	4.4	nt
Cc1ccc(C(=O)NC(C(=O)OCc2cn3cc(Cl)ccc3n2)C(C)C)cc1 (stereo not given)	3.3	0.0	nt	nt	-0.3	nt
CCc1nc2oc3cc(OC)ccc3c(=O)c2c(=O)n1-c1ccccc1	2.3	-0.1	-10.6	22.6	3.5	-6.0
CCCc1nc2ccccc2c(NC(=O)CN(CC)CC)c1CC	0.0	-1.6	26.1	61.7*	3.3	-5.0
COc1ccc(-c2n[nH]c(=S)n2-c2ccc3c(c2)OCCO3)cc1	4.2	-13.2	45.2	-51.6	-14.9	-3.0
COCCNC(=S)Nc1ccc2[nH]c(=O)[nH]c2c1	-1.3	10.4	10.9	-42.1	8.1	-4.0
O=c1c2c(nc3cc(-c4ccccc4)[nH]n13)CCS2	3.7	6.7	60.5*	-82.1	4.6	0.0
C#CCOCCOCCOCCNc1nc(N2CCN(C(=O)[C@H](CCC(=O)O)n3cc(C(N)CC(C)C)nn3)CC2)nc(N2CCN(C(=O)[C@H](Cc3ccc(O)cc3)n3cc(C(N)CC(C)C)nn3)CC2)n1 (stereo not given in full)	-0.5	10.6	32.1	59.0*	4.8	0.0
